In PubChem BioAssay (EPA / NIEHS):
Calls of active or inactive are those of the source. The calls were made as follows: active = hit-call score of the fitted dose curve at least 0.9, where 1 is the maximum; inactive = score below 0.9.

assay: CCTE_Shafer_MEA_acute_burst_number: CCTE's Neural Acute Assay for Single-Electrode Bursts, Shafer Lab (AID 2284013)
Procedure: CCTE_Shafer_MEA_acute assay is conducted using Axion Biosystems 48 well microelectrode array (MEA) plates and Maestro recording system. Each well of the MEA plate contains a grid of 16 microelectrodes embedded in the culture surface. Electrically active cells, such as neurons, can be cultured over the electrodes, and electrical activity in these cells can be recorded extracellularly. The spontaneous firing of neurons is captured from each electrode on a microsecond timescale providing both temporally and spatially precise data. […] The CCTE_Shafer_MEA_acute assay uses primary cultures of rat cortical neurons. As these cultures mature over time, neural networks develop functional activity and form cohesive networks in which electrical activity can be highly coordinated. Baseline 40-minute recordings are made on days post-plating 13 or 15, followed by a secondary 40-minute recording after chemical exposure.CCTE_Shafer_MEA_acute_burst_number is a component of the CCTE_Shafer_MEA_acute assay. It measures the total number of single-electrode bursts (temporally-clustered groups of action potential firing) during a recording in a microelectrode array (MEA) using Axion Biosystems Maestro 768 channel amplifier with the AxIS adaptive spike detector. The recordings before and after chemical treatment are used to calculate a percent change in the burst number in each well.Data from the assay component CCTE_Shafer_MEA_acute_burst_number was analyzed into 1 assay endpoint. This assay endpoint, CCTE_Shafer_MEA_acute_burst_number, was analyzed in the negative analysis fitting direction relative to DMSO as the negative control and baseline of activity. Using a type of functional reporter, gain or loss-of-signal activity can be used to understand electrical activity.
Spontaneous activity in the cortical cultures was recorded using an Axion Biosystems Maestro 768 channel amplifier and Axion Integrated Studios (AxIS) v1.8 (or later) software. The amplifier recorded from all channels simultaneously (gain = 1200 x; sampling rate = 12.5 kHz/channel): raw signals were filtered with a Butterworth band-pass filter (300-5000 Hz), which filters out slower local field potentials leaving only fast potentials, i.e., "spikes", arising from extracellular currents associated with action potentials (Pine 2006; Wheeler and Nam 2011). On-line spike detection of filtered signals was conducted with the AxIS adaptive spike detector, using a threshold of 8x the root mean squared (rms) noise on each channel. Any electrodes with rms noise levels greater than 5 uV were grounded (e.g., no data were recorded). Once grounded, an electrode was grounded for the duration of the experiment. All recordings were conducted at 37 C. Wells were deemed usable if on the day of the exposure >/= 10 electrodes were active (defined as >/= 5 spikes/min). On DIV 13 or 15, a minimum of three wells from one cortical culture preparation were treated with each compound (0.03-40 uM). Prior to recording baseline activity, each mwMEA plate was placed in the Maestro at 37 C and allowed to sit for 20 min while firing rates stabilized. Baseline activity (40 min) was recorded before the addition of each compound. An additional 40 min of spontaneous activity was recorded in the presence of each compound. Changes in network parameters relative to baseline were assessed following compound treatment.

Row | Compound | AC50 | outcome
1 | CC[C@H]1CC[C@H](NCc2cc3c(cc2OC)[C@H]2C[C@H]2C(=O)N3C)[C@H](c2ccccc2)N1 | 3.09 µM (active) | –
2 | O=C(O)CCN(C1(C(=O)NO)CCCC1)S(=O)(=O)c1ccc(Oc2ccc(F)cc2)cc1 | – | inactive
3 | CCC(C)(C)C(=O)O[C@H]1C[C@@H](C)C=C2C=C[C@H](C)[C@H](CC[C@@H]3C[C@@H](O)CC(=O)O3)[C@H]21 | – | inactive
4 | COc1cccc(-c2ccc(/C=C\CN3CCCCCC3)cc2Cl)c1 | – | inactive
5 | CCCCCCCCCCCCc1ccccc1 | – | inactive
6 | CC[C@H]1OC(=O)[C@H](C)[C@@H](O[C@H]2C[C@@](C)(OC)[C@@H](O)[C@H](C)O2)[C@H](C)[C@@H](O[C@@H]2O[C@H](C)C[C@H](N(C)C)[C@H]2O)[C@](C)(O)C[C@@H](C)C(=O)[C@H](C)[C@@H](O)[C@]1(C)O | – | inactive
7 | COc1ccc2sc(C(=O)Nc3nnn[nH]3)c(OC(C)C)c2c1 | – | inactive
8 | O=P(OC(CCl)CCl)(OC(CCl)CCl)OC(CCl)CCl | – | inactive
9 | Cn1cnc([N+](=O)[O-])c1Sc1ncnc2nc[nH]c12 | – | inactive
10 | Cc1[nH]cnc1C[C@H]1CCc2c(C)c3ccccc3n2C1=O | – | inactive
11 | O=C(O)c1cc(N=Nc2ccc(S(=O)(=O)Nc3ccccn3)cc2)ccc1O | 0.0299 µM (active) | –
12 | On1ccccc1=S | – | inactive
13 | CC(C)=CCCC(C)=CC=O | – | inactive
14 | CCCCCCc1ccc(O)cc1O | 12.5 µM (active) | –
15 | CCOC(=O)c1ccc(C2CCC(NC[C@H](O)COc3ccc(O)c(NS(C)(=O)=O)c3)CC2)cc1 (stereo partly drawn) | – | inactive
16 | CCCN(C1CCN(C(=O)C2CCNCC2)CC1)[C@@H]1CCc2ccc(OC)cc2C1 | – | inactive
17 | CCCCC(CC)COC(=O)CCCCCCCCC(=O)OCC(CC)CCCC (stereo not drawn) | – | inactive
18 | Cn1c(=O)c2c(ncn2C)n(C)c1=O | – | inactive
